# The sample as a whole holds a higher share of hits than the screen did.
# JNK3 inh – JNK3 (human) kinase inhibition. inhibition, % at 8 µM. purified JNK3 kinase activity, HTS. AID 746. P53779. 60,000 tested, 0.61% active; in the data active means inhibition above about 17%
# hDAT+cocaine – human DAT dopamine uptake with cocaine, either direction. Q01959. LLC-PK1 hDAT cells, [14C]-dopamine uptake with cocaine IC80; actives deviate in either direction. B-score at 10 µM. 110,000 tested, 1.3% active;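 active means Z score or B-score, a plate-position-corrected score, falls beyond the plate's 99.7% confidence bounds, in either direction; inactive means both scores lie inside the 99.7% bounds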
# Target sequence (Q01959 whole entry, looked up): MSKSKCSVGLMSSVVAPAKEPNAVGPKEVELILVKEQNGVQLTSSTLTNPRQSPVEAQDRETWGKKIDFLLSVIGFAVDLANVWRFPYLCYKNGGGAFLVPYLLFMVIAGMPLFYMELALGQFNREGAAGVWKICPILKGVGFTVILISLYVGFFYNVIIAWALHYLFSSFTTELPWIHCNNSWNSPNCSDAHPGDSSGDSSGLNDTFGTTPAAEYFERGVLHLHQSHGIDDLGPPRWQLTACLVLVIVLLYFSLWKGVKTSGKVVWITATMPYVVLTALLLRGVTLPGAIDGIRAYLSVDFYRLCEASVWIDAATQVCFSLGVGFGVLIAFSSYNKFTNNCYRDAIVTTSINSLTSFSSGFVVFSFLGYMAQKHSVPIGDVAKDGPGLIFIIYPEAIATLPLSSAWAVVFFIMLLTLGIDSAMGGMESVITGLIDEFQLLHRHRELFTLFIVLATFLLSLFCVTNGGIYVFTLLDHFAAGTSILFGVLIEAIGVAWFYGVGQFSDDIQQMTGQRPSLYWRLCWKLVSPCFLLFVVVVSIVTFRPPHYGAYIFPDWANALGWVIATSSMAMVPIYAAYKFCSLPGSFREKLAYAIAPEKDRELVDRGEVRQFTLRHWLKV
# PKA inh – blocks human protein kinase A activity; P17612; inhibition, % at 6 µM; 65,000 tested, 0.1% active; PKA Kemptide phosphorylation, Kinase-Glo ATP luminescence;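 active means inhibition above the screen-wide mean inhibition plus 3 SD, cut at about 21% in these data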
# ROCK2 blocker – ROCK2 (human) kinase inhibition; O75116; purified ROCK2, Kinase-Glo ATP depletion luminescence; inhibition, % at 6 µM; 60,000 tested, 0.35% active;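 active means inhibition above the screen-wide mean inhibition plus 3 SD, cut at about 18% in these data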
# D1 allo mod – allosteric modulators of human D1 dopamine receptor; P21728; HEK293 D1, CRE-luciferase, dopamine EC30 potentiation; actives deviate in either direction; B-score at 10 µM; 58,000 tested, 5.9% active;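 active means luminescence count or its row- and column-corrected plate score outside the 99.7% band of the plate's sample wells, on either side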
# D1 mod confirm – confirmation of human D1 dopamine receptor allosteric modulators. shares compounds with D1 allo mod. HEK293 D1 CRE-luciferase, dopamine EC30 potentiation; active compounds read high. luminescence at 10 µM. 2,200 tested, 88% active;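 active means luminescence in either of two replicates above the same-plate mean plus 3 SD of the low-dose dopamine control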
# D1 no dopamine – secondary test of D1 modulators: activity without dopamine; luminescence at 10 µM; shares compounds with D1 allo mod; HEK293 D1 CRE-luciferase, luminescence, no dopamine; active compounds read high; 1,900 tested, 0.8% active; in the data active means luminescence above about 3900
# Isoprot counter – isoproterenol response counter-screen activity for D1 modulators. HEK293 D1 CRE-luciferase, isoproterenol EC30 counter-screen. AID 647. calls only at 10 µM. 2,200 tested, 63% active. shares compounds with D1 allo mod;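 active means luminescence in either replicate above plate mean of wells with a partly effective reference agonist dose plus 3 SD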;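 further: isoproterenol raises cAMP through native beta-adrenoceptor Gs so signal bypasses D1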
# Hits are given with their value; 0 = inactive; - = not tested or not shown; + = active, no number.
SMILES,JNK3 inh,hDAT+cocaine,PKA inh,ROCK2 blocker,D1 allo mod,D1 mod confirm,D1 no dopamine,Isoprot counter
CC(C)Cn1nc(NS(=O)(=O)c2ccccc2)c2cc3ccccc3nc21,0,0,0,0,0,-,-,-
O=C(O)Cn1c(-c2cscn2)nc2ccccc21,0,0,0,0,0,-,-,-
COc1cc(-c2nn3c(Cc4ccccc4)nnc3s2)cc(OC)c1OC,0,0,0,0,4,9884,0,+
CCOC(=O)Nc1ccc2c(c1)Sc1ccccc1N2C(=O)CCN1CCOCC1,0,0,0,0,4.8,8528,-,+
CCn1cc(C(=O)NC2CCCC2)c(=O)c2cc(S(=O)(=O)N3CCOCC3)ccc21,0,-,0,0,0,-,-,-
CCn1c(SCC(=O)NCC(=O)Nc2ccc(F)cc2)nnc1-c1cccs1,0,0,0,0,3,0,0,0
CNc1nc(SCc2ccccc2)nc(N2CCOCC2)n1,0,0,0,0,11,24896,0,+
Cn1c(Cc2cccs2)nnc1SCC(=O)N1CCCc2ccccc21,-,0,-,-,-,-,-,-
NC(=O)c1cnn2c(C(F)(F)F)cc(-c3ccccc3)nc12,0,0,0,0,7.9,17628,0,+
CN(CC(=O)NCc1ccc(F)cc1)S(=O)(=O)c1cccc2nsnc12,0,0,0,0,0,-,-,-
COc1ccc(N/C=C2/CCCCC2=O)cc1,0,0,0,0,2.8,0,0,0
O=C(OCC#CCSc1nnc(-c2ccc(Br)cc2)o1)c1ccco1,0,0,0,0,4.8,7080,0,0
Cc1ccc(O)c(O)c1,-,0,-,-,-,-,-,-
CSc1nsc(/C=C/Nc2cccc(Cl)c2)c1C#N,-,0,-,-,-,-,-,-
CCNc1nc(C)nc2c1oc1ccccc12,-,0,0,-,9.33,16376,-,+
CCOc1cc(C2C(C(=O)OC)=C(C)N=C3SCCC(=O)N32)ccc1OC(C)=O (configuration not stated),0,0,0,0,5.1,6516,-,+
NC(=O)c1cnn2c(C(F)(F)F)cc(-c3ccc(F)cc3)nc12,0,0,0,0,2.5,10756,0,+
CCCCNC(=O)Nc1ccc(Br)cn1,-,0,0,-,7.2,12048,0,0
Cn1c(=O)oc2cc(S(=O)(=O)N3CCCC(C(=O)NCCN4CCOCC4)C3)ccc21 (configuration not stated),0,0,0,0,0,-,-,-
O=C(c1ccc(Br)o1)N(Cc1ccccc1)c1ccccn1,-,0,-,-,-,-,-,-
COc1ccc(C2NC(=O)CS2)cc1OC (configuration not stated),0,0,0,0,5.76,13168,-,+
CC(C(=O)NCc1cccnc1)N1C(=O)c2ccccc2C1=O (configuration not stated),-,0,0,-,0,-,-,-
CC(=O)N1N=C(c2ccncc2)OC12CCCCC2,-,0,-,-,-,-,-,-
CCOC(=O)c1[nH]c2ccc(Cl)cc2c1NC(=O)c1nonc1C,-,0,-,-,-,-,-,-
COc1ccc(/C=N/NC(=O)CCc2c(C)n[nH]c2C)cc1OC,-,0,-,-,-,-,-,-
SMILES,JNK3 inh,hDAT+cocaine,PKA inh,ROCK2 blocker,D1 allo mod,D1 mod confirm,D1 no dopamine,Isoprot counter
O=C(NCc1ccc(OC(F)(F)F)cc1)C1CC(c2cccc(F)c2)=NO1 (configuration not stated),-,0,-,-,-,-,-,-
Cc1ccc2[nH]cc(C(=O)NCc3cccs3)c(=O)c2c1,-,0,-,-,-,-,-,-
COc1ccc([C@H]2C=C3CN(C(=O)OC(C)(C)C)S(=O)(=O)[C@H]3C[C@H]2OC(=O)c2cccs2)cc1,-,0,-,-,-,-,-,-
CCCc1nc2oc(C(=O)OCC)c(N)c2c2c1COC(C)(C)C2,0,0,0,0,0,-,-,-
CCOC(=O)c1oc2nc(C(C)C)c3c(c2c1N)CC(C)(C)OC3,0,0,0,0,4.66,6644,0,+
COC(=O)Cc1[nH]nc2c1C(c1c[nH]c3ccccc13)C(C#N)=C(N)O2 (configuration not stated),0,0,0,0,8,10912,-,+
c1ccc(Cc2nn3c(COc4ccccc4)nnc3s2)cc1,0,0,0,0,9.1,17316,0,+
Cn1nnnc1Sc1ncnc2scc(-c3ccc(F)cc3)c12,0,-,0,0,12,0,0,0
CCOC(=O)c1nc(-c2ccccc2)oc1N(C)C,0,0,0,0,4.04,9692,0,0
CCC(C)Sc1nc2c(c(=O)n1C)SC(C)C2 (configuration not stated),0,0,0,0,3.9,8748,0,0
COc1ccc(Cc2nnc(NC(=O)c3c(-c4ccccc4)noc3C)s2)cc1,0,0,0,0,3.3,6196,0,0
CN1CCN(c2c(F)cc3c(=O)c(C(=O)O)cn4c3c2SCC4)CC1,0,0,0,0,0,-,-,-
COc1ccc(-c2nnn(CC(=O)N(Cc3cccs3)C(C)C(=O)NCCC(C)C)n2)cc1OC (configuration not stated),-,0,-,-,-,-,-,-
CCOC(=O)C1=C(C)NC(C)=C(C(=O)OCC)C1C(=O)OCC(=O)c1ccc2c(c1)OCCO2,0,0,0,0,10,7616,0,+
Cc1c(C(=O)NC2CCCc3ccccc32)oc2ccc(S(=O)(=O)N3CCOCC3)cc12 (configuration not stated),-,0,0,-,5.98,7816,0,+
CC(C)OC(=O)C(C#N)c1nc2ccccc2nc1N1CCCC1 (configuration not stated),0,0,0,0,9.95,20752,0,+
CCc1nnc(NC(=O)[C@@H](NC(=O)c2cccc(S(=O)(=O)N(CC)CC)c2)C(C)C)s1,-,0,-,-,-,-,-,-
CN1CCn2c1nc(N1CCOCC1)nc2=O,0,0,0,0,-,-,-,-
CSc1nc2c(c(=O)n1C)SC(C)C2 (configuration not stated),0,0,0,0,0,-,-,-
CC(C)CCn1c(N2CCN(c3cccc(Cl)c3)CC2)nc2c1c(=O)[nH]c(=O)n2C,0,0,0,0,15.2,18092,0,+
CC1Oc2ccccc2N(Cc2ccccc2Cl)C1=O (configuration not stated),0,0,0,0,-,-,-,-
Cc1ccc(-c2nc(-c3ccccc3)no2)cc1,-,0,-,-,-,-,-,-
COc1ccc(-c2nn3c(-c4ccco4)nnc3s2)cc1OC,0,0,0,0,16,18008,-,+
O=C(NCc1ccco1)c1cccc2c1C(=O)N(C1CCCCC1)C2,0,0,0,0,16.9,21064,0,+
CCCC(=O)c1cc(F)c(N2CCN(S(=O)(=O)c3ccccc3)CC2)cc1C,-,0,-,-,0,-,-,-
CCOC(=O)c1cnc(-n2nc(C)cc2C)nc1NC(C)c1ccccc1 (configuration not stated),0,0,0,0,8.3,9080,0,+
Cc1cc2nc(-c3ccc(NC(=O)C(C)C)cc3)oc2cc1C,0,-,0,0,5.8,0,0,0
CC(=O)NC1(c2ccccc2)CCN(c2nc(C)cc(C)n2)CC1,0,0,0,0,3.45,0,0,0

# Screening data deposited in PubChem BioAssay by several laboratories.
